Shown are actives, neighbours in structure and some others; about 3.9% of the full set was active somewhere.
Vc quorum ag – inducers of Vibrio cholerae quorum light production without autoinducers | AID 588436 | V. cholerae BH1578 lux reporter, luminescence, 6 h | actives 0.16% (n = 350,000) | activation, % at 18.7 µM; in the data active = activation mostly above about 9.7%, no sharp cut-off
CCHF vOTU inh-1 – blocks the CCHF virus ovarian tumor domain protease; CCHFV vOTU protease, Pep-AMC fluorescence; inhibition, % at 11.5 µM; actives 0.55% (n = 370,000); AID 651958; also: 0% = vehicle wells with enzyme and 100% = no enzyme wells
Mtb FBA inh – Mtb fructose-bisphosphate aldolase inhibition. purified M. tuberculosis FBA, fluorescence read-out. inhibition, % at 1 µM. actives 2.3% (n = 360,000). AID 588726; in the data active = inhibition above about 27%;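 also: 0% = vehicle and 100% = reference inhibitor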
Target sequence (P9WQA3 whole entry, looked up): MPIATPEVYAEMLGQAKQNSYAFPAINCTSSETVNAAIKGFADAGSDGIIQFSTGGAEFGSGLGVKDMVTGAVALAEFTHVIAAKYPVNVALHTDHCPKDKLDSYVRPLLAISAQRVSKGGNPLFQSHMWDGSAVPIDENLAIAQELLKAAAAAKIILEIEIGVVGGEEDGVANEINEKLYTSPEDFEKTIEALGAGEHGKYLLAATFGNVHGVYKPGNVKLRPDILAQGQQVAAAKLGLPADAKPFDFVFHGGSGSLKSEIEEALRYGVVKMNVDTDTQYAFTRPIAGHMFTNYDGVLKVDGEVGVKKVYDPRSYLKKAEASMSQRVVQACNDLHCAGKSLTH
GDH-TPI inh – counter-screen for M. tuberculosis FBA inhibitors: GDH-TPI coupled enzymes | GDH-TPI coupled enzyme counterscreen, NADH absorbance | inhibition, % at 4.8 µM | actives 1.2% (n = 360,000);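 also: 0% = DMSO wells and 100% = wells lacking the enzyme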
CCHF vOTU inh-2 – CCHFV vOTU protease inhibition, confirmation; shares compounds with CCHF vOTU inh-1; Recombinant CCHFV vOTU, Pep-AMC fluorescence; inhibition, % at 11.5 µM; actives 17% (n = 1,900); AID 686976
The depositor's hits bear a star; i = inactive; . = no result shown. Rule as the data show it, unless noted: active = inhibition above about 30%; inactive = the rest.

SMILES	Vc quorum ag	CCHF vOTU inh-1	Mtb FBA inh	GDH-TPI inh	CCHF vOTU inh-2
O=C(Cn1nnc2ccccc21)c1ccc([N+](=O)[O-])cc1	3	9	1	6	.
O=C(O)c1[nH]c2ccccc2c1C(c1cc(Br)ccc1O)c1c(C(=O)O)[nH]c2ccccc12	0	35*	5	21	12
CCCCCCCCN1C(=O)[C@H](CC(=O)N2CCN(C(=O)C3CC3)CC2)C[C@@]2(C(=O)OC)CC(C)(C)CC=C12	.	31*	.	.	19
COC(=O)C1=C(C)N(C)C(=NCC2CC2)NC1c1ccccc1 (stereo not given)	.	32*	.	.	-15
O=C(NCC(c1ccco1)N1CCCC1)c1cn(-c2ccccc2)nc1-c1ccc(F)cc1 (stereo not given)	i	-2	4	3	.
O=C(Cc1ccccc1)c1nc2ccccc2s1	0	1	2	9	.
COc1ccc(N2CCN(S(=O)(=O)c3ccc4c(c3)OCCO4)CC2)cc1	0	-4	0	-3	.
CN(C)c1ccc(N/C=C/C(=O)c2ccccc2)cc1	0	60*	-5	13	-4
CC(C)NC1=C(Cl)C(=O)c2ccccc2C1=O	-2	59*	-1	11	60*
CC(NS(=O)(=O)c1cc2c3c(c1)CCC(=O)N3CCC2)c1ccccc1 (stereo not given)	i	-7	0	-2	.
CCC(=O)N1c2ccccc2NC2=C(C(=O)CCC2)C1c1ccccc1 (stereo not given)	-1	9	3	24	.
COc1ccc(C(=O)OCC(=O)NC2CCCCCC2)c(OC)c1	0	-2	2	7	.
Cc1c(C)n(Cc2ccc(-c3ccccc3C(=O)O)cc2)c2ccc(C(=O)N[C@@H](C)c3ccc(Br)cc3)cc12	.	33*	.	.	3
CCCCCCCCN1C(=O)[C@H](CC(=O)N2CCSCC2)C[C@@]2(C(=O)OCC)CCCC=C12	.	39*	.	.	3
COC(=O)[C@]12CCCCC=C1N(Cc1ccc(Cl)cc1Cl)C(=O)[C@H](CC(=O)NCCCCc1ccccc1)C2	.	33*	.	.	-14
C=CCN1C(=O)[C@@H](CC(=O)NCC2CCCCC2)[C@]2(C(=O)OCC)CCCCC/C=C/12	.	15	.	.	.
COC(=O)c1cc(NC(=O)C2(S(=O)(=O)c3ccc(Cl)cc3)CC2)cc(C(=O)OC)c1	0	-9	-1	1	.
COc1ccc2nc(N3C(=O)C(O)=C(C(=O)c4ccco4)C3c3ccc(OC)c(OC)c3)sc2c1 (stereo not given)	-1	34*	-5	10	2
CCCCCCCCN1C(=O)[C@H](CC(=O)N2CCN(C(=O)c3ccco3)CC2)C[C@@]2(C(=O)OC)CCCCC=C12	.	30*	.	.	-2
CCOC(=O)N=Nc1c2ccccc2c2nc3no[nH]c3nc12	-1	59*	-1	13	86*
Cc1c(OCc2nn[nH]n2)ccc2c(-c3ccccc3)cc(=O)oc12	i	-4	2	19	.
CC(C)(C)OC(=O)NCc1ccc(CNC(=O)c2[nH]cnc2C(=O)Nc2ccccc2F)cc1	0	16	0	15	.
CCCS(=O)(=O)NC(=O)C1(C)CCN(C(=O)c2cc(F)cc(F)c2)C1 (stereo not given)	i	1	1	7	.
Cc1ccc2nc(NC(=O)COC(=O)c3ccco3)sc2c1	-1	-2	2	-9	.
O=C(O)CCNc1nc(-c2ccccc2)c2cc(Br)ccc2n1	i	-1	11	6	.
SMILES	Vc quorum ag	CCHF vOTU inh-1	Mtb FBA inh	GDH-TPI inh	CCHF vOTU inh-2
CC(=O)NC(c1cccc(F)c1)c1nc(-c2cc(F)cc(Cl)c2)cs1 (stereo not given)	0	36*	-1	-11	-1
CC(C)c1ccc(S(=O)(=O)N2CCN(C(=O)c3cccc(F)c3)CC2)cc1	-1	11	-2	4	.
OC(c1ccccc1)(c1ccccc1)C1CCN(CCCOc2cccc(Cl)c2)CC1	.	37*	.	.	-1
COc1ccc(-c2nc3ccccn3c2NCc2ccc3c(c2)OCO3)cc1	i	-23	12	4	.
Nc1ncc(Br)cc1S(=O)(=O)Nc1cc(C(F)(F)F)cc(C(F)(F)F)c1	0	32*	-1	-1	13
CCc1cccc(OCC(=O)Nc2ccc(C(=O)O)cc2NC(=O)COc2cccc(CC)c2)c1	1	33*	-1	-8	5
CCS(=O)(=O)N1CCC(C(=O)Nc2ccc3c(c2)CCC3)CC1	i	-1	-2	5	.
Cc1ccc(NC(=O)C(c2ccccc2)N2CCN(CC(=O)N3CCOCC3)CC2)cc1 (stereo not given)	-1	34*	-2	-5	-7
CCCc1ccc(-c2cc(NC(=O)Cc3c(C)[nH]c4ccccc34)ccc2N(C)c2cccnc2)cc1	.	39*	.	.	-3
Cc1ccc(S(=O)(=O)N/N=C\c2ccc(C)o2)cc1	i	0	0	6	.
CC1=NN(c2ccccc2)C(=O)/C1=C/c1ccc(Cl)cc1	2	89*	0	-1	-27
Cc1ccc(-c2nc(C(=O)NCCCN3CCOCC3)cc3c2[nH]c2ccccc23)cc1	0	-20	17	-4	.
O=C(NC(=S)Nc1ccc(S(=O)(=O)Nc2nccs2)cc1)c1ccc(F)c(F)c1	0	42*	-4	9	-11
O=c1[nH]c2cc3ccccc3cc2nc1-c1nnnn1C1CCCC1	.	30*	.	.	11
O=C1C(Cl)=C(NCCc2ccccc2)C(=O)c2ccccc21	i	83*	-7	6	33*
CN(C)c1ccc(/C=C(/C#N)C(=O)NCc2ccccc2)o1	0	32*	-29	2	23
c1ccc(-c2nc3nc4ccccc4nc3n2Cc2ccco2)cc1	-1	8	3	26	.
O=C(CC1S/C(=N/N=C/c2ccco2)NC1=O)Nc1cccc(Cl)c1Cl (stereo not given)	0	33*	0	42*	-7
O=C(NC1CCCCC1)N1CCCC1	3	-5	2	4	.
O=C1C(=C(I)I)c2ccccc2-c2ccccc21	-1	95*	6	9	55*
CCCn1c(C)nc2c(c1=O)c1nc3ccccc3nc1n2-c1ccccc1	i	7	5	1	.
CCCCNC(=O)c1ccc(CS(=O)(=O)c2ccccc2OC)o1	0	1	0	-1	.
COc1ccc([C@H]2CC(=O)C=C(/C=C/c3ccccc3)C2)cc1OC	-1	30*	-3	38*	8
Cc1nnc(N/N=C/c2cc([N+](=O)[O-])c(N3CCC(C)CC3)cc2N2CCC(C)CC2)n1N	i	96*	2	9	-3
O=C(COc1ccc2ccccc2c1)Nc1cccc(C(=O)Nc2ccccc2C(=O)O)c1	0	34*	3	-1	24
